From the supplement of paper PMC10849652
The full data set covers some 8,800 targets. This sample favours those with a hit. About 0.5% of all pairs of compound and target were hits. A number with no mark means an inactive call.

Key:
Assay in all cases: log2 fold change, soluble protein after heating vs DMSO (PISA); higher = thermal stabilisation; K562 lysate, 10 uM; active = over 0.2 and 3.5 SD of the protein, either way, in both replicates (recomputed)
[1] = compound: NCC(=O)Nc1ccc(-n2nc(C(F)(F)F)cc2-c2ccc3c(ccc4ccccc43)c2)cc1
How it was run: (§1)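 A 30 min treatment with 10 μM compound was applied to crude K562 extract at 1 mg/mL protein in PBS pH 7.4 with 1 mM MgCl2. Heating for 3 min spanned 48°C-58°C, after which aliquots were pooled, adjusted to 0.5% NP-40 at 4°C and spun at 21,000xg for 90 min. TMTpro 16plex LC-MS/MS of the supernatant, with channel sums equalised, gave values recorded as log-two fold change in thermal stability against solvent controls, from duplicates.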

vorinostat = compound: O=C(CCCCCCC(=O)Nc1ccccc1)NO [vorinostat]
How it was run: as §1

silmitasertib = compound: O=C(O)c1ccc2c(c1)nc(Nc1cccc(Cl)c1)c1ccncc12 [silmitasertib]
How it was run: as §1

[2] = compound: O=C1NC(=O)C(c2cnc3ccccn23)=C1c1cn2c3c(cc(F)cc13)CN(C(=O)N1CCCCC1)CC2
How it was run: as §1

entospletinib = compound: c1cn2cc(-c3ccc4cn[nH]c4c3)nc(Nc3ccc(N4CCOCC4)cc3)c2n1 [entospletinib]
How it was run: as §1

Sequence of UniProt P67870 (P67870 whole entry, looked up): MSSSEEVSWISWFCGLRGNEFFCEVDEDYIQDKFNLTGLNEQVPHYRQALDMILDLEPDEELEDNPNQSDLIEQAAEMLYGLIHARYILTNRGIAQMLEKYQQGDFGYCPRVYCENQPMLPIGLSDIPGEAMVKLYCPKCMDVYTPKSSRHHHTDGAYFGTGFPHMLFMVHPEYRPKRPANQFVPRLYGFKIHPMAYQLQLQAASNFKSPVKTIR
Sequence of UniProt O95628 (O95628 whole entry, looked up): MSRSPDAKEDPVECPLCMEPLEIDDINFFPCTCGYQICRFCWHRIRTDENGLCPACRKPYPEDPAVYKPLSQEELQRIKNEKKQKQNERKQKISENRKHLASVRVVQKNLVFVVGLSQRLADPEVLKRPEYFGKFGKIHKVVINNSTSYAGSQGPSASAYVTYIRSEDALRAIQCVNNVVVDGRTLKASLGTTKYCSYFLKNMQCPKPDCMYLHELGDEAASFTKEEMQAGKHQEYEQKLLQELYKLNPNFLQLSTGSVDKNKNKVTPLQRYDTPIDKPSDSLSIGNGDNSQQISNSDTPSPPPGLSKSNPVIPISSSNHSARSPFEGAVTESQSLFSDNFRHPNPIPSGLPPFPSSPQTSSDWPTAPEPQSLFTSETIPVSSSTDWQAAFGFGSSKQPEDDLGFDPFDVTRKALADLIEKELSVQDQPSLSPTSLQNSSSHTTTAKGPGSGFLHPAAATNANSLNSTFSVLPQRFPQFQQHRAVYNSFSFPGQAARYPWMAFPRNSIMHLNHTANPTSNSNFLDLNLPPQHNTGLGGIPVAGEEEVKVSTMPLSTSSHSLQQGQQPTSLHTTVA
Sequence of UniProt P39880 (P39880 whole entry, looked up): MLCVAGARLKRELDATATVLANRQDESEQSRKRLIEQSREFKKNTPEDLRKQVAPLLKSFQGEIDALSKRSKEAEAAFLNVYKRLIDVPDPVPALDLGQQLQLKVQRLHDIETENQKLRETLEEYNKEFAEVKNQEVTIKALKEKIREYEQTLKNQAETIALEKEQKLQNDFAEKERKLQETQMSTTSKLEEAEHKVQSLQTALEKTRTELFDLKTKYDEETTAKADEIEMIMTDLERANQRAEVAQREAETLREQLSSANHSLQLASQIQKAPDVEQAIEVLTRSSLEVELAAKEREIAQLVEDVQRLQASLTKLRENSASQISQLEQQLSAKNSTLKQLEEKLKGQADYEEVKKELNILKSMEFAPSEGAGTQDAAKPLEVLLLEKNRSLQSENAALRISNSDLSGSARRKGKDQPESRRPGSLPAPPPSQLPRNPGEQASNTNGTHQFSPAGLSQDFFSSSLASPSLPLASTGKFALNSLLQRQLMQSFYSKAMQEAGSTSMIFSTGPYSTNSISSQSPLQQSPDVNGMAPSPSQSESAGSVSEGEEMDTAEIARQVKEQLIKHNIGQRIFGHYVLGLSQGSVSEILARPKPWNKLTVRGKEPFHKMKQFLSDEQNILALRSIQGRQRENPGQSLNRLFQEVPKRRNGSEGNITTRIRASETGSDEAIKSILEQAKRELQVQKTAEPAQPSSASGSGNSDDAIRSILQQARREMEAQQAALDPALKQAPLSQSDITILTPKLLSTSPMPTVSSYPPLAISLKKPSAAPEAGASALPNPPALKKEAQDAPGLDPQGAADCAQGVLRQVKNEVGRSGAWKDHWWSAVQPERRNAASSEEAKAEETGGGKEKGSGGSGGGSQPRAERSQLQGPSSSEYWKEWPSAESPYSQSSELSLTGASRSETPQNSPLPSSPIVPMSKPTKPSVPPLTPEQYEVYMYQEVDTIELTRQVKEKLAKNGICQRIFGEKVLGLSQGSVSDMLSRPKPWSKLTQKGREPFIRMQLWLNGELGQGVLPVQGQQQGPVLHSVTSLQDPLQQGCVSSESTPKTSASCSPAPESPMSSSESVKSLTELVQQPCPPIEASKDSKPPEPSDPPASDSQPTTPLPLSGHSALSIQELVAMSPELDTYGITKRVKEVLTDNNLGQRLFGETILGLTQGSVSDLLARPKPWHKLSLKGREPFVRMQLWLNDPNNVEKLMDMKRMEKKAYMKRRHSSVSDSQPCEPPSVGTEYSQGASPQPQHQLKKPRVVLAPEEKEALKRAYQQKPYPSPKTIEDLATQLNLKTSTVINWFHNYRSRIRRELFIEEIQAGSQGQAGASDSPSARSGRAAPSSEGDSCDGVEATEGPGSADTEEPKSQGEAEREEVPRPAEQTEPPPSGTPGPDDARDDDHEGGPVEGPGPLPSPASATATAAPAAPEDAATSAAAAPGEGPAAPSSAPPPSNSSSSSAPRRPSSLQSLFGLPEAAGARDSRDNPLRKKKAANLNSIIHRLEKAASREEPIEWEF
Sequence of UniProt P04080 (P04080 whole entry, looked up): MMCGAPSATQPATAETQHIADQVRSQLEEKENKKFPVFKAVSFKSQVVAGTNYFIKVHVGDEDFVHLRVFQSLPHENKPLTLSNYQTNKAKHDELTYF
Sequence of UniProt Q92466 (Q92466 whole entry, looked up): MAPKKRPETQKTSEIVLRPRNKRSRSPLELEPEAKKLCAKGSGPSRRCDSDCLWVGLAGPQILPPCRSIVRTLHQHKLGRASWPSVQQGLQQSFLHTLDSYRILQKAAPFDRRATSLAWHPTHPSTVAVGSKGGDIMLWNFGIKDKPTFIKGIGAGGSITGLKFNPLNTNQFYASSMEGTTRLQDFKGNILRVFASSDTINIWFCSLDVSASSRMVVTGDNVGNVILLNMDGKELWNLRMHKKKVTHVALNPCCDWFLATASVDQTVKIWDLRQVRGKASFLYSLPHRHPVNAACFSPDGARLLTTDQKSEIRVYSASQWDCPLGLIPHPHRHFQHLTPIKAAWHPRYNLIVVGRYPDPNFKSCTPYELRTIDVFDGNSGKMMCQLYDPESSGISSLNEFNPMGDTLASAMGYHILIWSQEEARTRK
Sequence of UniProt Q9P0U4 (Q9P0U4 whole entry, looked up): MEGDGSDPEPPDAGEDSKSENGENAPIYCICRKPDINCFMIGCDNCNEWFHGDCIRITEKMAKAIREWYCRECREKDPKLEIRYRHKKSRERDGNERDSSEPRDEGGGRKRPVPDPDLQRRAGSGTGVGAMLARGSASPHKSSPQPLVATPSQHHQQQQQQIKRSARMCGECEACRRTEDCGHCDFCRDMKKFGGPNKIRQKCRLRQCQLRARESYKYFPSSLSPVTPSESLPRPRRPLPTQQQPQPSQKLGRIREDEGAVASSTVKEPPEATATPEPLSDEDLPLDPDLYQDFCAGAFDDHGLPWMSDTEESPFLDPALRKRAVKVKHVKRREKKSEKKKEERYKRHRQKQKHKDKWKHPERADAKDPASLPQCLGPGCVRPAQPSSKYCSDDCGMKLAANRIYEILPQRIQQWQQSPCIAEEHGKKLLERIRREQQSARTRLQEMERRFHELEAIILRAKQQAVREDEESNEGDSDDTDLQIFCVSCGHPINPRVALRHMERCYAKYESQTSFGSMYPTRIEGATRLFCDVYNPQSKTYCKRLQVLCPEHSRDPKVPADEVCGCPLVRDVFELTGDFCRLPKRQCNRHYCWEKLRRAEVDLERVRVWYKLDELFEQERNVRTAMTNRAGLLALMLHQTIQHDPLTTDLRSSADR
Sequence of UniProt Q13057 (Q13057 whole entry, looked up): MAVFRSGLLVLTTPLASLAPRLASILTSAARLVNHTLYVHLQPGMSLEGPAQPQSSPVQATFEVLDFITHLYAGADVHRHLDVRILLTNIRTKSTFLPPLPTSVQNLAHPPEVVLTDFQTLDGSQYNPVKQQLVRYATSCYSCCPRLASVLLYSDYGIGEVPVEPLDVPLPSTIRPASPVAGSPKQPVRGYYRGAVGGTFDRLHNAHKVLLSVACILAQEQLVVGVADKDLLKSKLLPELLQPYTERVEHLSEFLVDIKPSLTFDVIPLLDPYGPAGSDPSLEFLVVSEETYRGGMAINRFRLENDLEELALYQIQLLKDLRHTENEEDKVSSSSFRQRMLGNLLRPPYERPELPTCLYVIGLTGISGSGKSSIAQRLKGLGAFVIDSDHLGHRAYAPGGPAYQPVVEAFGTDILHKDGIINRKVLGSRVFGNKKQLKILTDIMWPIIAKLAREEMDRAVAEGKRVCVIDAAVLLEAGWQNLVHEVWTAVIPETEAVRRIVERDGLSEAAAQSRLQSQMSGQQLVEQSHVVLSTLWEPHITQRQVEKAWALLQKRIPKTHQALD
Sequence of UniProt Q8IWF6 (Q8IWF6 whole entry, looked up): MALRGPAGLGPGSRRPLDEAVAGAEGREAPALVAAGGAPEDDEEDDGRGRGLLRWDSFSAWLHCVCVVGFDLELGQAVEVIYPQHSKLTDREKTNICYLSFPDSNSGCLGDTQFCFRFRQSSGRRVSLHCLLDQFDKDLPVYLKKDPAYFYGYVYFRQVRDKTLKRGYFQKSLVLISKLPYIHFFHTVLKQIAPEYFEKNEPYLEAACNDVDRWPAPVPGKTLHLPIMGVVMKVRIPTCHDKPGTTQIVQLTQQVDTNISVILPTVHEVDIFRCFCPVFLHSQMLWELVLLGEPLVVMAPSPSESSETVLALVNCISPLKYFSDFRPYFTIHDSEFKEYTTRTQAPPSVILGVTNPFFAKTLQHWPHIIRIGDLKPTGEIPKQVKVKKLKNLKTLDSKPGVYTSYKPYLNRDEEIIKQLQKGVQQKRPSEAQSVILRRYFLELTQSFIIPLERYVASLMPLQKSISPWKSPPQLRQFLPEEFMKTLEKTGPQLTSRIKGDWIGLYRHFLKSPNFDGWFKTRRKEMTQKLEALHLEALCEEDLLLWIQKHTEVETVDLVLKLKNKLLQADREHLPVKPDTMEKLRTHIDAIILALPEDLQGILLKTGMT
Sequence of UniProt O75911 (O75911 whole entry, looked up): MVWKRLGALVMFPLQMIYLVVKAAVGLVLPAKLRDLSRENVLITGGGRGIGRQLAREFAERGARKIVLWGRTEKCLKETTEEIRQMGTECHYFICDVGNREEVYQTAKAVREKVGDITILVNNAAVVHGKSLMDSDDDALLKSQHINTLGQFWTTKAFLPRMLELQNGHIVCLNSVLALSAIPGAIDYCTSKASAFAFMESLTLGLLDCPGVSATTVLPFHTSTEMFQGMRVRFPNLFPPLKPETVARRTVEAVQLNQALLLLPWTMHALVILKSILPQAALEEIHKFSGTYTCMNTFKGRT

| Target | log2 fold change [1] | log2 fold change (vorinostat) | log2 fold change (silmitasertib) | log2 fold change [2] | log2 fold change (entospletinib) |
| --- | --- | --- | --- | --- | --- |
| CXXC1 isoform 2 (UniProt Q9P0U4) | -0.008 | -0.18 | 0.08 | 0.027 | -0.033 |
| COMT (UniProt P21964) | -0.106 | -0.294 (active) | 0.04 | 0.007 | 0.015 |
| DENND6A (UniProt Q8IWF6) | -0.049 | -0.38 (active) | 0.1 | -0.07 | -0.051 |
| CIP2A (UniProt Q8TCG1) | 0.043 | -0.608 (active) | 0.055 | 0.011 | 0.008 |
| COG2 (UniProt Q14746) | -0.031 | -0.315 (active) | 0.055 | 0.061 | 0.058 |
| CNOT4 isoform 6 (UniProt O95628) | -0.028 | 0.046 | -0.032 | -0.057 | -0.011 |
| CSNK2B (UniProt P67870) | 0.2 | -0.016 | 0.595 (active) | 0.023 | 0.241 |
| COASY isoform 2 (UniProt Q13057) | 0.018 | -0.214 (active) | 0.075 | 0.006 | 0.019 |
| CIC (UniProt I3L2J0) | -0.002 | -0.108 | -0.011 | 0.075 | 0.033 |
| DHRS3 (UniProt O75911) | 0.032 | -0.055 | -0.062 | 0.025 | 0.096 |
| CYP2S1 isoform 2 (UniProt Q96SQ9) | 0.014 | 0.067 | -0.027 | -0.025 | 0.055 |
| CUX1 isoform 3 (UniProt P39880) | 0.008 | 0.005 | 0.025 | -0.022 | -0.014 |
| CYP24A1 (UniProt Q07973) | 0.187 | 0.119 | 0.019 | 0.081 | 0.002 |
| DCTN1 isoform 4 (UniProt Q14203) | 0.144 | -0.143 | -0.027 | 0.011 | -0.085 |
| CYP51A1 (UniProt Q16850) | -0.065 | 0.017 | -0.084 | 0.864 (active) | 0.024 |
| CKM (UniProt P06732) | 0.003 | -0.053 | -0.025 | -0.014 | -0.026 |
| CSNK1G3 (UniProt Q9Y6M4) | -0.004 | -0.011 | 0.055 | -0.029 | 0.039 |
| COX7B (UniProt P24311) | -0.043 | 0.081 | 0 | 0 | 0.104 |
| DDB2 (UniProt Q92466) | 0.054 | 0.048 | -0.022 | -0.002 | 0.019 |
| CSTB (UniProt P04080) | -0.097 | 0.125 | -0.045 | 0.022 | -0.007 |
| DHRS1 (UniProt Q96LJ7) | -0.154 | -0.561 (active) | -0.021 | -0.055 | -0.138 |
